This is an account of results in PubChem BioAssay AID485273 (Sanford-Burnham Center for Chemical Genomics, 2010).

In all, about 330,000 compounds went through this assay and about 1,500 (0.45%) were called active. The entries come from a sample that favours actives as a whole. A number with no mark means an inactive call. No stated cut-off is given here; in the data, active means inhibition above about 45% (passing the limit was not always enough); inconclusive means no clear call, values can overlap the other calls.

This assay deals with Ubiquitin-conjugating enzyme E2 N (Homo sapiens) (UniProt P61088). As to the kind of experiment: blockers of UBC13 ubiquitin chain synthesis – biochemical, TR-FRET, uHTS, primary screen (AID 485273). Conditions: UBC13 polyubiquitin chain formation, at 20 µM, hits give high values.
Sequence of Ubiquitin-conjugating enzyme E2 N (Homo sapiens) (P61088 whole entry, looked up): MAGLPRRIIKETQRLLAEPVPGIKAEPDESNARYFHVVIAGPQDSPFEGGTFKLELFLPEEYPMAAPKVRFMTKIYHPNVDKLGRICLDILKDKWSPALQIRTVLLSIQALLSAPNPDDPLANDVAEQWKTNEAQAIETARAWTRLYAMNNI
What is called inhibition is the drop in the measured response relative to a control, in per cent. On to `CCCCCn1c(=O)c(C(=O)OCC)c(Cl)c2ccccc21`, for which the inhibition is 5.7%. The result for `CC(C)NC(=O)C(c1ccc(F)cc1)N(C(=O)CCC(=O)Nc1ccccn1)c1ccccc1F` (centres undefined) reads 2.6%. For the compound `O=C(Nc1cccc([N+](=O)[O-])c1)Nn1cnnc1`, the inhibition was -5.5%.

With `COc1c(O)cc2oc(-c3ccc(O)c(O)c3)cc(=O)c2c1O`, the inhibition is -3.7%. As for `CCOC(=O)N1CCN(C(=O)Cc2ccc(-n3c(=S)[nH]c4ccccc4c3=O)cc2)CC1`, the inhibition was 46.3% (active). Take `Cc1cc(C)c(SCCc2ccncc2)c(C)c1`: the inhibition was 5.6%. Consider `COCc1cc(=O)[nH]c2cc(NC(=O)C(F)(F)F)c(C)cc12`, for which the inhibition was 8.5%. As to `Cn1c(=O)c2c(-c3cccc(Br)c3)c(C#N)c(N)nc2n(C)c1=O`, the inhibition was -5.6%. With `C#CCOCCOCCOCCNc1nc(N2CCN(C(=O)[C@H](CCCCN)n3cc([C@@H](N)C(C)CC)nn3)CC2)nc(N2CCN(C(=O)[C@H](Cc3ccc(O)cc3)n3cc([C@@H](N)C(C)CC)nn3)CC2)n1` (some centres undefined), the inhibition is 95.9% (active).

Consider `CCOCCCNS(=O)(=O)Cc1ccccc1`, for which the inhibition was -13.7%. Then `O=S(=O)(Cc1cc(Sc2ccccc2)nc(-c2ccccc2)n1)c1ccccc1`, with -3.4%. In the case of `O=C(NNC(=O)c1cc(-c2ccccc2Cl)nc2ccccc12)c1csc(N2CCOCC2)n1`, the inhibition was 1.5%. Turning to `CC(C)Cc1oc(C(=O)O)cc1CN`, the inhibition was -1.6%.

`O=C(O)CC1(CC(=O)Nc2cccc(C(F)(F)F)c2)CCCC1`: the inhibition is -1.1%. Then `S=C(c1ccc(-c2ccccc2)o1)N1CCCCC1`, with -13.9%. Turning to `CC1CN(C(=O)CCC(=O)NC2CCN(Cc3ccccc3)CC2)c2ccccc2O1` (centres undefined), the inhibition is 4.7%. In the case of `Cc1nonc1C1CCCN1Cc1nc(-c2ccc(F)cc2F)oc1C` (centres undefined), the inhibition was 0.7%. Turning to `CSCCC(NC(=O)c1ccc(Cl)cc1Cl)C(=O)NNC(=O)c1csc(N2CCOCC2)n1` (centres undefined), the inhibition was 58.4% (active).

In the case of `Cc1ccc(NC(=O)c2cnc(SCC(=O)NCC3CCCO3)n(C)c2=O)cc1` (centres undefined), the inhibition is 93.1% (active). Then `CC(C)(C)c1ccc(S(=O)(=O)N2CCN(C(=O)c3ccc4c(c3)C(=O)N(Cc3ccncc3)C4=O)CC2)cc1`, with 6.4%; and `CCOC(=O)c1ccc(COC(=O)CCc2nc(-c3ccccc3)c(-c3ccccc3)o2)cc1`, with -0.9%. With `CCOC(=O)c1nnn(-c2nonc2OC)c1-c1ccccc1`, the inhibition is 1%. Regarding `CCCCN1C(N)=NC[C@@H]1Cc1ccccc1`, the inhibition is -6.3%.

In the case of `CCN(CC)CCC(c1ccc2c(c1)OCO2)c1c(OC)cc(OC)c2c(-c3ccccc3)cc(=O)oc12` (centres undefined), the inhibition is 32.1%. On to `CCC1=Nc2cc(C(=O)NCCN3CCCC3)ccc2Sc2ccc(C)cc21`, for which the inhibition was 17.6%. Consider `CCOC(=O)C1(CCOc2ccccc2)CCN(Cc2cc(OC)c(O)cc2Cl)CC1`, for which the inhibition is 12%. On to `C=C1c2c(Cl)ccc(O)c2C(O)=C2C(=O)[C@]3(O)C(O)=C(C(N)=O)C(=O)[C@@H](N(C)C)[C@@H]3[C@@H](O)C12` (some centres undefined), for which the inhibition was 57.1% (active). For the compound `Cc1cccc(C)c1OCC(O)CN1CCCCC1` (centres undefined), the inhibition was 11.2%.

In the case of `O=C1C(=O)N(c2ccccc2)c2ccccc21`, the inhibition was -10.7%. For the compound `C#CCOCCOCCOCCNc1nc(N2CCN(C(=O)C([C@@H](C)CC)n3cc(C(N)COC(=O)C(F)(F)F)nn3)CC2)nc(N2CCN(C(=O)[C@H](Cc3ccc(O)cc3)n3cc(C(N)[C@H](C)CC)nn3)CC2)n1` (some centres undefined), the inhibition is 37.1%. For the compound `Cc1cccc(C(=O)OC(C)CN2CCN(C)CC2)c1` (centres undefined), the inhibition was 9.9%.

Turning to `S=c1nc2ccccc2c2nc(-c3cccnc3)[nH]n12`, the inhibition was 58.9% (active). The result for `CC1CN(C(=O)CCC(=O)NCc2cccnc2)c2ccccc2O1` (centres undefined) reads 2.3%; that for `COc1ccccc1N1CCN(C(=O)c2cc(=O)c3cc(C)cc(C)c3o2)CC1`, -5.8%; that for `N#Cc1c(-c2ccc(Cl)cc2)c2c([nH]c1=S)CCCC2`, 47.4% (active).

Take `COC(=O)c1cc(N2CCNCC2)nc2ccccc12`: the inhibition was 17.5%. Then `O=C(CN1CCN(c2ccc(F)cc2)CC1)Nc1cccc(C(F)(F)F)c1`, with -4.5%; and `O=C(NCCc1ccc(F)cc1)c1ccc2nccnc2c1`, with -9.4%. As to `O=C(N/N=C/c1ccccc1O)/C(=C/c1ccccc1)CCO`, the inhibition is 4.1%.

`O=c1cc(CO)oc(C(Nc2cccc([N+](=O)[O-])c2)c2ccccn2)c1O` (centres undefined): the inhibition is 94.8% (active). Then `COc1ccc(C(C(=O)NC2CCCCC2)N(C(=O)c2snc(C(N)=O)c2N)c2ccccc2OC)cc1` (centres undefined), with 8.5%. For `Cc1cc2oc3ccc(NCCC4CCCN4C)cc3c(=O)c2cc1C` (centres undefined), the inhibition was 33.1%.

For `Cc1nn(CCCC(=O)NCc2ccccc2Cl)c(=O)c2nccn12`, the inhibition was -2.4%. For the compound `CCOc1ccc2nc(N(CCCN(C)C)C(=O)c3ccc(C(=O)c4ccccc4)cc3)sc2c1`, the inhibition is 87.8% (active).

As for `COc1ccc(N2CCN(CCNC(=O)Nc3cc(Cl)ccc3Cl)CC2)cc1`, the inhibition is 5.5%. For the compound `OC(CNCC1CCCO1)Cn1c2ccc(Br)cc2c2cc(Br)ccc21` (centres undefined), the inhibition is 57.5% (active).

Regarding `COc1ccc(S(=O)(=O)N2CCN(CC(=O)NCC3(N4CCOCC4)CCCCC3)CC2)cc1`, the inhibition was -8.4%. For the compound `COCCCNC(=O)Cn1cc(C(=O)C2CC2)c2ccccc21`, the inhibition is 11.8%. As for `O=C(c1ccccc1)c1ccc(C(=O)N2CCN(c3ccccc3)CC2)cc1`, the inhibition was 4.4%.
